High-throughput results deposited in PubChem BioAssay by National Center for Advancing Translational Sciences (NCATS).
Sampled rows, rich in hits. Any-hit rate of the full collection: about 19%.
IL-1B inflam inh: blocks inflammasome-driven IL-1 beta release | THP-1 LPS/ATP IL-1B secretion, AlphaLISA, 16 h; stronger effect = lower value | activity change, % at 57.5 µM | 360,000 tested, 4.7% active; in the data active = activity change below about -50%; inconclusive = mostly about -30% to -49%
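Secreted IL-1B measured by AlphaLISA bead assay after 16 h compound exposure of THP-1 cells; compounds (final up to 57.5 uM) added 1 h before LPS (250 ng/mL) and ATP (1.25 mM) stimulation; lower signal means less secretion.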
uPA generation: cell surface uPA generation inhibition; 330,000 tested, 0.31% active; Potency, µM (top dose mostly 38.3 µM), without a hit: at the top dose activity change, negative = inhibition, most hits filed as inhibitors; cell surface uPA generation assay, qHTS; active = well fitted inhibition curve with a large enough effect; inconclusive = small, poorly fitted or top-dose-only effect; inactive = no such curve, though single readings can be large or run the other way; tested in mouse RAW 264.7 cells; note: potency is the fitted concentration of half-maximal effect; nearly all actives have a fitted effect of over 55% in size
TDP1 cell noCPT: qHTS for Inhibitors of human tyrosyl-DNA phosphodiesterase 1 (TDP1): qHTS in cells in absence of CPT | DT40 Tdp1-/- hTDP1 cells, no CPT, ATP luminescence, 48 h | Potency, µM (highest dose often 46.2 µM), for the others: top-dose activity change, negative = growth inhibition, most hits filed as inhibitors | 420,000 tested, 15% active; note: potency is the fitted concentration of half-maximal effect; nearly all actives have a fitted effect of over 55% in size
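Growth of hTDP1-complemented DT40 Tdp1-knockout cells is measured by ATP luminescence after at least 48 hr compound exposure at 37 °C, with DMSO substituting for the 20 nM CPT used in the parallel screen.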
TDP1 cell CPT: DT40-hTDP1 cell growth loss with CPT; Potency, µM (titrated, usually from 46.2 µM), for the others: top-dose activity change, negative = growth inhibition, most hits filed as inhibitors; chicken DT40 Tdp1-/-;hTDP1 cells + 20 nM CPT, ATP luminescence, 48 h; 420,000 tested, 12% active; AID 686979; note: potency is the fitted concentration of half-maximal effect; nearly all actives have a fitted effect of over 55% in size
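Cell growth measured by CellTiter-Glo luminescence after a minimum 48 h, 37 C compound exposure with 20 nM CPT in Tdp1-knockout DT40 cells stably expressing hTDP1, seeded 400/well; qHTS titration format.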
HT1080 IDH1KD tx: HT-1080 IDH1 knockdown cell toxicity (counter line). HT-1080 IDH1 knockdown viability, ATP luminescence, 48 h. Potency, µM (doses to about 46.1 µM), for the others: at the highest dose activity, negative = toxicity, hits mostly cytotoxic. 360,000 tested, 2% active;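 note: potency is the fitted concentration of half-maximal effect; 0% = DMSO wells and -100% = cell-free medium wells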
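Luminescent ATP read-out (CellTiter-Glo, 10 min at room temperature) after 48 h compound exposure at 37 °C gave viability of IDH1-knockdown HT-1080 cells. Activity was normalised to DMSO and cell-free wells, then fitted as concentration-response curves.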
HT1080NT lethal: kills 2HG-producing HT-1080-NT fibrosarcoma cells; HT-1080-NT fibrosarcoma viability, CellTiter-Glo ATP luminescence, 48 h; Potency, µM (series often up to 46.1 µM), for inactives: top-dose activity, negative = less viability, usual class: cytotoxic; 360,000 tested, 1.6% active; AID 686970;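 note: NT is the 2HG producing partner of a matched IDH1 knockdown line; potency is the fitted concentration of half-maximal effect; 0% = DMSO-treated cells and -100% = media-only wells without cells; nearly all actives have a fitted effect of over 55% in size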
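Viability by CellTiter-Glo luminescence after 48 h compound exposure at 37C of HT-1080-NT cells (750/well, RPMI, 5% FBS). % activity scaled between DMSO wells and medium-only wells, then curve-fitted and categorized by curve class.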
Numbers without * were called inactive; ? = inconclusive; / = no result shown. Unless noted, calls come from the whole dose curve; as a rule, active = well fitted curve in the direction sought with a large enough effect; inconclusive = small, poorly fitted or top-dose-only effect, or another doubt; inactive = no such curve, though single readings can be large; an effect the other way counts as inactive or inconclusive. Unless noted, % is set by controls: 0 for no effect and ±100 for the full control effect.

SMILES	IL-1B inflam inh	uPA generation	TDP1 cell noCPT	TDP1 cell CPT	HT1080 IDH1KD tx	HT1080NT lethal
C/C(=N\NC(=S)NCCc1ccccc1)c1ccc(C)cc1	-5.5	-3.8%	18.4µM*	?	-3.2%	-7.1%
CCCN=C(N)NCCC[C@H](N)C(=O)O	/	/	2.3%	24.7%	/	/
Cc1cccc(OCCSc2nc3ccccc3n2CC(=O)N2CCOCC2)c1	/	/	-11.6%	-11.6%	/	/
COc1ccc(OCC(=O)Nc2ccc3c(c2)nc(CCN2CCN(c4ccccn4)CC2)n3C)cc1	56.3	/	?	18.4µM*	?	-29.4%
Cc1ccc(-n2ccnc(NCc3cccs3)c2=O)cc1C	/	/	13µM*	?	/	/
COc1nc(=O)n(C2C=CC(=O)O2)cc1F (stereo not drawn)	0.0	/	2.31µM*	2.31µM*	?	?
COC(=O)C1=C(O)/C(=C\c2ccc(CNC(=O)C(=O)Nc3ccc(C)cc3)o2)N=C1C	21.3	0.9%	?	?	1.7%	-1.4%
COc1ccccc1C(c1nnnn1Cc1ccccc1)N1CCN(c2nc3ccccc3s2)CC1 (stereo not drawn)	-6.9	8.8%	?	?	-2.3%	-0.1%
O=C(O)C(=O)/C(=C\c1cccc2ccccc12)c1ccc2ccccc2n1	16.6	-12.4%	18.4µM*	?	?	?
Cc1ccc(NC(=S)N(Cc2ccccc2)Cc2cccs2)c(C)c1	-11.6	4.0%	-13.4%	-12.5%	-14.0%	-15.0%
CC(C)=CCc1c(O)cc2oc3c(CC=C(C)C)c(O)c(O)c(CC=C(C)C)c3c(=O)c2c1O	2.4	-29.7%	20.6µM*	?	?	?
CCSc1nnc(NC(=O)C2CCN(C(=O)c3ccco3)CC2)s1	/	/	-8.9%	-8.1%	/	/
Cn1c(=O)c2cc(NC(=O)Cc3ccccc3F)ccc2n1-c1ccc(C(C)(C)C)cc1	0.0	/	16.4µM*	23.1µM*	-28.3%	?
COc1cc(NC(=O)c2ccc(-c3cccnc3)c3ccoc23)cc(OC)c1OC	0.0	/	6.51µM*	13µM*	2.6%	-13.8%
Cc1ccc(Cn2c(CN(C)Cc3ccccc3)nc3c2c(=O)n(C)c(=O)n3C)cc1	-9.3	2.1%	?	?	-7.5%	-1.4%
Cc1sc2ncn(CC(=O)N(C)c3cccc(C(F)(F)F)c3)c(=O)c2c1S(=O)(=O)N1CCN(c2ncccn2)CC1	/	/	-5.8%	-9.3%	/	/
CCc1ccc(S(=O)(=O)NCc2cn3cccc(C)c3n2)s1	39.6	-5.0%	16.4µM*	18.4µM*	-0.3%	-7.4%
Cc1ccccc1C(=O)N/N=C/c1ccc([N+](=O)[O-])s1	-64.7*	?	13µM*	16.4µM*	8.91µM*	20µM*
CN(C)S(=O)(=O)N1CCC(N2CCN(Cc3ccc(F)cc3)C(=O)C2=O)CC1	/	/	7.1%	0.3%	/	/
CCOC(=O)N1CCN(CC(=O)Nc2nc3ccccc3s2)CC1	16.4	4.1%	-3.6%	-17.6%	-11.7%	-8.0%
CCOC(=O)[C@]12CCC=C1N(Cc1ccccc1)C(=O)[C@H](CC(=O)NCCc1ccccc1OC)C2	-4.4	/	?	?	-0.9%	-3.8%
Cc1ccc(O)c(NC(=O)c2ccco2)c1	-2.9	-0.6%	-17.2%	?	-5.3%	-14.1%
O=C(O)c1cc([N+](=O)[O-])ccc1NCc1ccccc1	-69.9*	/	-20.5%	6.2%	-0.8%	-5.2%
COc1cc(NC(=O)CC2C(=O)N(c3cccc(C)c3)C(=O)N2Cc2ccco2)cc(OC)c1 (stereo not drawn)	/	/	23.1µM*	?	/	/
COc1ccc(-c2nc(-c3ccccc3)nc(Cl)c2C#N)cc1	-13.0	/	10.3µM*	?	1.8%	-15.8%
SMILES	IL-1B inflam inh	uPA generation	TDP1 cell noCPT	TDP1 cell CPT	HT1080 IDH1KD tx	HT1080NT lethal
COCCCNC(=S)N1CCN(c2nc(-c3ccc(Cl)cc3)cs2)CC1	-5.0	/	18.4µM*	?	-14.6%	-17.1%
COCCNC(=O)C1(C)CCCN(C(=O)c2ccc3c(c2)CCO3)C1 (stereo not drawn)	-11.8	/	-14.4%	-2.8%	24.1%	13.8%
CCCCCCN1CC(=O)N2Cc3[nH]c4ccccc4c3C[C@H]2C1=O	-58.4*	-8.1%	?	-29.2%	-0.3%	-3.4%
COCCOC(=O)c1c(C)n(C)c2ccc(OC(=O)c3c(OC)cccc3OC)cc12	26.7	3.3%	16.4µM*	?	-9.6%	-20.0%
Cc1cc2c(cc1C)-n1nnnc1C(N1CCN(CC(=O)NC(C)C)CC1)C(=O)N2 (stereo not drawn)	-3.4	/	-27.9%	?	12.6%	19.0%
Cc1cccc(NC(=O)CNC(=O)COc2ccc(C(=O)c3ccc(F)cc3)cc2)c1C	41.5	-1.7%	10.3µM*	18.4µM*	-0.4%	3.2%
CC(C)(C)c1cc(NC(=O)Nc2ccc(Br)cc2Cl)no1	-56.7*	-0.7%	?	20.6µM*	-16.1%	-19.8%
N#Cc1c(-n2ncnc2-c2cccc(Cl)c2)sc2c1CCCCC2	/	/	-10.8%	-14.7%	/	/
COc1ccc(CC(=O)Nc2ccc(-c3nc4cc(C)ccc4o3)c(O)c2)cc1OC	6.3	4.5%	?	?	18.8%	20.0%
CC(=O)Nc1ccc(Nc2ncnc3c2cnn3-c2ccccc2)cc1	-16.4	/	?	?	-0.6%	-7.9%
CCc1ccccc1NC(=O)CSc1nc2n[nH]c(C)c2c(=N)n1-c1cccc(C)c1	/	/	3.66µM*	7.31µM*	/	/
CC(C)(C)OC(=O)N1CCC[C@H]1C(=O)N1CCC[C@H]1C(=O)NCc1ccncc1	-0.3	/	-11.4%	-16.5%	19.7%	14.2%
COc1ccc(OC)c(NC2=C(Cl)C(=O)N(Cc3ccccc3)C2=O)c1	-164.8*	-5.6%	?	?	?	-16.2%
CCC(Cc1ccccc1)NC(=O)C1=C(C)C(=O)OC12CCC(C)CC2 (stereo not drawn)	15.0	3.8%	?	-0.5%	4.4%	8.0%
CCc1ccc(C(O)(C(C)C)C(CN2CCOCC2)c2ccccc2)cc1 (stereo not drawn)	0.0	-9.7%	16.4µM*	16.4µM*	0.4%	-3.2%
COc1ccc(C(=O)Nc2cc(-c3nc4ccccc4s3)ccc2OC)cc1	/	/	5.17µM*	3.26µM*	/	/
